“And” between values parts separate entries of the source, which are not always exact repeats. Equal values may be shown once. Out of some 140,000 compounds screened, about 1,200 (0.86%) were called active. Rule as the data show it: active = activity change below about -25%; inactive = the rest. This excerpt belongs to a sample that is enriched for actives. Where a structure was tested more than once in an assay, its records may differ in their call.
% is scaled to controls: 0 for no effect and ±100 for the full control effect.

Sequence of Inositol hexakisphosphate kinase 1 (Homo sapiens) (Q92551 whole entry, looked up): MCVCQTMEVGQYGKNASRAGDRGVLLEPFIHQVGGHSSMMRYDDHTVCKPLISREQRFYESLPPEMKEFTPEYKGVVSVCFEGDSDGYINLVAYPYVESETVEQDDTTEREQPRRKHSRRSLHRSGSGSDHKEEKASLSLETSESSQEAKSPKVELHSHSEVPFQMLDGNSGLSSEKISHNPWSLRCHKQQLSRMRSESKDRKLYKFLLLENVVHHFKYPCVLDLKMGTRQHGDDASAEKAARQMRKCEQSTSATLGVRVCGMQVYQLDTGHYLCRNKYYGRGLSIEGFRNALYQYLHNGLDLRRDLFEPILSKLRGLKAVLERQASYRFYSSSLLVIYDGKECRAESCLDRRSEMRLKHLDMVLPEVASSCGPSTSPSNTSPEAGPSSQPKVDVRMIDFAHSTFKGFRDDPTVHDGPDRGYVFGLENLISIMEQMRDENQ

In this assay the target is Inositol hexakisphosphate kinase 1 (Homo sapiens) (UniProt Q92551). The assay is described as follows: Primary qHTS assay for small molecule inhibitors of Inositol hexaphosphate kinase 1 (IP6K1). Also: series mostly up to about 58 µM. The following applies: ADP-Glo luminescence, 2 h, stronger effect = lower value. In short, it runs like this:
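ADP-Glo luminescence measures ADP made by human IP6K1 during a 2 h RT reaction with ATP/IP6 (mix at 1.3 mM/130 uM); top library doses 57.5 and 19.1 uM final.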
Regarding `CN(c1ccccc1)c1cc(=O)c2ccnc(Nc3cccc([S+](C)(=O)[O-])c3)c2o1`, the activity change was -11.6% (inactive). The figure for `O=C(CC1CCCN(c2cnn(CC3CC3)c(=O)c2)C1)N1CCCC1` (stereo not drawn) is 15.7% (inactive). As for `CCOc1ncccc1C(=O)N1CCN(Cc2ccccc2)CC(O)C1` (stereo not drawn), the figure is -34.4% (active); as for `COc1ccccc1-c1ccc(CN2CCC(NC(=O)c3ccc(Cl)nc3)C2)cc1` (stereo not drawn), 8.29% (inactive).

Regarding `O=c1cc(-c2cccnc2)oc2c(-c3cccc(CO)c3)nccc12`, the activity change is -18.5% (inactive). Regarding `O=C(Nc1cccc(NC(=O)c2ccc(Br)cc2)c1)c1ccccc1`, the activity change is -16% (inactive). For `COC[C@H]1C[C@@H](NC(=O)c2ccc(C#N)cc2)[C@H](O)[C@@H]1O`, the activity change is -1.35% (inactive). For `Nc1nc2c(s1)C(c1ccccc1)CC(=O)N2` (stereo not drawn), the activity change is -56.5% (active). Turning to `Cc1ccc(C2(O)CCN(c3nccc(CCC(F)(F)F)n3)CC2)nc1`, the activity change was -3.3% (inactive). As for `O=C(C1CCCN(C(=O)C2CC2)C1)N1CCC(N2CCCC2=O)CC1` (stereo not drawn), the figure is -0.186% (inactive); as for `C#C[C@]1(O)CC[C@H]2[C@@H]3CCC4=C/C(=N/O)CC[C@@H]4[C@H]3CC[C@@]21CC`, -79.6% (active); as for `COC(=O)c1ccc(CO[C@H]2CCC=C3C[C@@H](O)CC[C@@]32C)cc1`, 17.7% (inactive).

In the case of `COc1ccc(-c2cc(C(=O)NCC(F)(F)F)c3c(C4CCCN4)nn(C)c3n2)cc1` (stereo not drawn), the activity change was -2.22% (inactive). On to `O=C(C1CCN(Cc2ccccc2-c2ccccc2F)CC1)N1CCC(c2ccccc2)CC1`, for which the activity change was 20.1% (inactive). For `COc1ccc(OC2CN(CC3CCCCC3)C2)cc1`, the activity change is -18% (inactive). For `Cc1ccc(-c2onc(C)c2C)cc1S(=O)(=O)Nc1ccccn1`, the activity change is -25.5% (active).

Regarding `COc1ccc2[nH]c3c(c2c1)CCNC31CCN(C(=O)c2ccccc2)CC1`, the activity change is 15.7% (inactive).

Take `CN(C)CC1(O)CCC2(CCN(C(=O)c3ccc4ccccc4n3)CC2)CC1`: the activity change is -13.2% (inactive). As for `CN1CC(=O)N(C2CCC2)Cc2c(NCC(C)(C)C)ncnc21`, the figure is 15.1% (inactive). As for `Cn1c(CCC(=O)N2CC[C@H](CO)[C@H](O)C2)nc2cccnc21`, the figure is -2.6% (inactive). As for `CC(C)(Oc1nn(Cc2cccc(Cl)c2)c2ccccc12)C(=O)Nc1cccnc1`, the figure is -0.544% (inactive); as for `COc1ccc(-c2nc3ccncc3[nH]2)cc1`, -18.1% (inactive) and -33.5% (active); as for `c1cc(-c2nc3ccncc3[nH]2)ccn1`, 3.83% (inactive) and 13.8% (inactive). Regarding `COC(=O)NC1CCN(Cc2ccc(-c3cc(F)ccc3OC)cc2)C1` (stereo not drawn), the activity change was 6.69% (inactive).

For `CCOC(=O)c1ccc(NC(=O)c2nc(SCc3ccc(F)cc3)ncc2Cl)cc1`, the activity change is -10% (inactive). As for `CSc1ccc(-c2ccc(C=O)cc2)cc1`, the figure is -28.5% (active); as for `CCOc1ccc(C(=O)N2CCC(c3n[nH]c(=O)n3-c3ccccc3)CC2)cc1OCC`, -6.36% (inactive); as for `Cc1noc(C)c1-c1nccc2c(=O)cc(N3CCOCC3)oc12`, -13.2% (inactive). As to `CCOc1cccc(CC(=O)N2CCc3c([nH]c4ccccc34)C2c2ccc(F)cc2)c1OCC` (stereo not drawn), the activity change was 2.13% (inactive).

Turning to `Cn1cc(C(=O)N2CCC(C(=O)N3CCCCCCNC(=O)CC3)CC2)cn1`, the activity change is -7.37% (inactive). As for `CCCS(=O)(=O)c1ncc(Cl)c(C(=O)Nc2scc(-c3ccccc3)c2C(=O)OCC)n1`, the figure is -31.2% (active); as for `CC(=O)N1CCN(c2ccc3nnc(-c4ccc(C)cn4)n3n2)CC1`, -10.9% (inactive). As for `CN(c1ccccc1)c1cc(=O)c2ccnc(-c3ccc(CO)cc3)c2o1`, the figure is -7.57% (inactive); as for `Cc1ccccc1NC(=O)c1c(NC(=O)c2ccccc2F)sc2c1CCC(C)C2` (stereo not drawn), -11.5% (inactive). In the case of `CCc1cccc(NC(=O)c2cnc(N3CCOCC3)c3ccccc23)c1`, the activity change was -10.5% (inactive). For `O=c1c2nc(-c3ccccc3)ccc2ncn1Cc1ccccc1`, the activity change is 5.89% (inactive).

Take `CCc1ccccc1N1C(=O)CN(S(=O)(=O)CC)CC1(C)C(=O)NC1CCCCC1` (stereo not drawn): the activity change is -30.6% (active). The figure for `O=C(Nc1ccc(F)cc1)c1nc2cccnc2n(Cc2ccccc2)c1=O` is 14.3% (inactive); for `COC(=O)[C@H](NC(=O)C1=C[C@@H](NC(=O)CS(=O)(=O)c2ccccc2)[C@@H](O)[C@H](O)C1)C(C)C` it is 22% (inactive). The figure for `O=c1cc(N2CCOCC2)oc2c(NCc3ccncc3)nccc12` is -7.16% (inactive).

Take `COc1ccc(C(=O)N2CCCC2C(=O)N2CCCC2c2nc3ccncc3[nH]2)cc1` (stereo not drawn): the activity change is 15.6% (inactive). The figure for `CCOC(=O)c1ccc(CSc2nnc3cc(C)c4ccccc4n23)cc1` is -36.2% (active). As for `COc1cccc(CN2CCOC[C@H](Oc3ccccc3)C2)c1`, the figure is 7.17% (inactive); as for `CCOC(=O)c1cc2c(=O)n3ccccc3nc2n(CC2CCCO2)c1=NC(=O)c1ccccc1F` (stereo not drawn), -9.99% (inactive). Regarding `CCOc1ccc(CC(=O)NC2CCN(c3cc(-c4ccc(F)cc4)[nH]n3)CC2)cc1OCC`, the activity change was 22.5% (inactive). Turning to `COc1c(C)cnc(CN(C)C(=O)C2CC(=O)N(C3CCCC3)C2)c1C` (stereo not drawn), the activity change is -26.5% (active). As for `Cc1nn(-c2ccccc2)c2c1C(C)N(C1CCN(C(=O)C(C)C)CC1)C2=O` (stereo not drawn), the figure is 2.6% (inactive); as for `Cc1noc(-c2ccc(OC3CN(C(=O)c4ccco4)C3)cc2)n1`, 5.28% (inactive); as for `COc1ccc(CNC(=O)[C@@H](C)C2CC[C@@]3(C)CC[C@H](NC(=O)c4ccc(C#N)cc4)[C@@H](C)[C@@H]3[C@H]2O)cc1` (stereo partly drawn), -11.9% (inactive). The figure for `O=C1CCN(CC(O)COc2ccccc2)c2cc3c(cc2CN1CC1CC1)OCO3` (stereo not drawn) is -10.5% (inactive). The figure for `CCOC(=O)c1ccc(NC(=O)CCS(=O)(=O)c2ccc3c(c2)oc(=O)n3C)cc1` is 9.62% (inactive); for `COCCn1c(=O)n([C@H]2CCCN(C(=O)CCc3ccccc3)C2)c2ncccc21` it is 6.71% (inactive); for `CC(=O)c1cc(CC(=O)NCc2cc(F)c(F)cc2F)cs1` it is -1.78% (inactive). In the case of `O=C(NCC1CCOCC1)Nc1cccc(Cl)c1`, the activity change was 18.6% (inactive).

Regarding `Cc1cccc(-n2ncc(C(=O)N3CCc4ccccc4C3)c2C2CCN(C(=O)OC(C)(C)C)CC2)c1`, the activity change is 32.7% (inactive). Take `CCNC(=O)CCc1c(CC)nn(-c2ccc(F)cc2)c1Oc1ccccc1`: the activity change is 1.63% (inactive). As for `CCN1c2cc(C(=O)NCc3ccccc3C(F)(F)F)ccc2C(=O)N2CCCCCC21` (stereo not drawn), the figure is -7.94% (inactive); as for `CC(C)OCCCNC(=O)c1cc(-c2ccc(C(F)(F)F)cc2)nc2c1cnn2C`, -2.02% (inactive); as for `N#Cc1ccc(CN2CC(Oc3ccc(F)cc3F)C2)cc1`, -14.3% (inactive). The figure for `CN(C)c1ccc(CN2CCC(N3Cc4ccccc4C3=O)CC2)cc1` is -12.5% (inactive); for `CCC(=O)Nc1cccc(-c2nc3cc(C)ccc3o2)c1` it is -27.3% (active). The figure for `Cc1ccncc1C(=O)N1CCC(Cn2c(C)cnc2-c2cccnc2)CC1` is 7.69% (inactive); for `CCc1ccc(N2C(=O)CN(S(=O)(=O)CC)CC2(C)C(=O)NC2CCCCC2)cc1` (stereo not drawn) it is -13.3% (inactive).

Regarding `Cc1ccc(NC(=O)c2cc(S(=O)(=O)NCCC3=CCCCC3)ccc2F)cc1C`, the activity change is -26.3% (active). As for `Cc1ccc(CN2C(=O)[C@@H]3C[C@@H](O)CN3C3(CN(Cc4ccc(C(F)(F)F)cc4)C3)C2=O)o1`, the figure is -6.91% (inactive); as for `CCc1ccc(NC(=O)c2cc(S(=O)(=O)NC3CCCCCC3)ccc2F)cc1`, -6.25% (inactive); as for `Cc1nc2c(c(C)nn2-c2ccccc2)c(C)c1CCC(=O)NCCc1ccc(Cl)cc1`, 11.8% (inactive). The figure for `C=CCCC(CN1CCCC1)Oc1ncc(F)c(N2CCCC2)n1` (stereo not drawn) is -2.11% (inactive); for `O=C(Nc1cccc(-c2nc3ccccc3o2)c1)c1cccc(Br)c1` it is 18.7% (inactive); for `CCCC(C)N1CC2(CCN(C(=O)c3csc(C(C)C)n3)CC2)OC1=O` (stereo not drawn) it is 4.73% (inactive). Consider `O=C(Cc1cccc(F)c1)N1CCC[C@H]1c1nc(-c2ccc(F)cc2)n[nH]1`, for which the activity change is 21.1% (inactive). As for `O=C(c1ccccc1Cl)N1CCN(C(=O)c2nc3cccnc3n(Cc3ccccc3)c2=O)CC1`, the figure is -2.58% (inactive).

For the compound `CCc1ccccc1N1CC(c2nc3ccccc3n2CCCCOc2ccccc2)CC1=O` (stereo not drawn), the activity change was -28.8% (active). `COC(=O)[C@H](NC(=O)[C@@H]1C[C@H](NC(=O)Nc2ccc(F)cc2F)CN1C(C)=O)C(C)C`: the activity change was -6.82% (inactive).

As for `COc1cccc(Nc2n[nH]c(C(O)c3cccc(C(F)(F)F)c3)n2)c1` (stereo not drawn), the activity change was -3.83% (inactive).

Regarding `COc1ccc(-c2onc(C)c2C)cc1S(=O)(=O)NCc1cccs1`, the activity change was 41.7% (inactive). The figure for `COc1ccc(CCC(=O)NCCc2csc(-c3ccc(Cl)cc3)n2)cc1` is -1.97% (inactive); for `CCOc1ccccc1CNC(=O)c1ccc(-n2c(C)cc3c2CCC(C)C3)cc1` (stereo not drawn) it is 14.3% (inactive); for `C(=C\c1ccccc1)/CN1CCN(c2nccc(-c3cccnc3)n2)CC1` it is -36.7% (active). As for `COc1ccc(OCCCn2c(C3CC(=O)N(c4ccc(F)cc4)C3)nc3ccccc32)cc1` (stereo not drawn), the figure is -3.06% (inactive); as for `COc1ccc(-c2ccc3ncn(Cc4ccccc4)c(=O)c3n2)cc1OC`, 7.2% (inactive). The figure for `Cc1cc(=O)n(CC(=O)NCCc2ccc(Cl)cc2)c(N2CCc3ccccc3C2)n1` is 19.5% (inactive); for `COc1ccccc1N1CCCc2ncc(C(=O)N3CCCC[C@@H]3c3ccccc3)cc21` it is -3.23% (inactive).

Source of the values: PubChem BioAssay AID1645851 (National Center for Advancing Translational Sciences (NCATS), 2021).
